Results filed as inconclusive are left out. Entries that show only a call come without a potency. Activity calls are given as the source filed them. Unless noted, the call rests on the fitted dose curve; in most records, active means well fitted curve in the direction sought with a large enough effect in the repeat runs; inconclusive means weak or mixed curves; inactive means no such curve, though single readings can be large; an effect the other way counts as inactive or inconclusive.
Key:
[1] = biological target: Calcium and integrin-binding protein 1 (Homo sapiens) (UniProt Q99828); assay: Primary qHTS for Identification of Calcium Integrin Binding Protein 1 (CIB1) Competitor (AID 1508620; active means well fitted curve in the direction sought with a large enough effect; an effect the other way counts as inactive or inconclusive;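 further: GST tagged CIB1 binding a fluorescein labelled alphaIIb integrin peptide tracer; top concentration of the series differs between compounds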)
Sequence of Calcium and integrin-binding protein 1 (Homo sapiens) (Q99828 whole entry, looked up): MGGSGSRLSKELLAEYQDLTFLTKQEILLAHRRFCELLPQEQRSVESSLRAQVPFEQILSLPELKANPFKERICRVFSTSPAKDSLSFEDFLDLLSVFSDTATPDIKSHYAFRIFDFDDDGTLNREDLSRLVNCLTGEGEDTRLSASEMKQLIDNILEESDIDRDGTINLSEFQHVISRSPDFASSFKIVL
Summary of the method: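 Fluorescence polarization competition: CIB1-GST (1 uM final) preincubated with compound 15 min at room temperature, then FITC-labeled alphaIIb peptide (100 nM final) added for another 15 min. Polarization read at Ex 480/Em 540.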

[2] = biological target: Cytochrome P450 2D6 (Homo sapiens) (UniProt P10635); assay: Cytochrome P450 family 2 subfamily D member 6 (CYP2D6) small molecule antagonists: luciferase biochemical (cell-free) qHTS assay (AID 1645840); further: nearly all actives have a fitted effect of over 55% in size; further: potency means the concentration at half of the fitted maximal effect
Sequence of Cytochrome P450 2D6 (Homo sapiens) (P10635 whole entry, looked up): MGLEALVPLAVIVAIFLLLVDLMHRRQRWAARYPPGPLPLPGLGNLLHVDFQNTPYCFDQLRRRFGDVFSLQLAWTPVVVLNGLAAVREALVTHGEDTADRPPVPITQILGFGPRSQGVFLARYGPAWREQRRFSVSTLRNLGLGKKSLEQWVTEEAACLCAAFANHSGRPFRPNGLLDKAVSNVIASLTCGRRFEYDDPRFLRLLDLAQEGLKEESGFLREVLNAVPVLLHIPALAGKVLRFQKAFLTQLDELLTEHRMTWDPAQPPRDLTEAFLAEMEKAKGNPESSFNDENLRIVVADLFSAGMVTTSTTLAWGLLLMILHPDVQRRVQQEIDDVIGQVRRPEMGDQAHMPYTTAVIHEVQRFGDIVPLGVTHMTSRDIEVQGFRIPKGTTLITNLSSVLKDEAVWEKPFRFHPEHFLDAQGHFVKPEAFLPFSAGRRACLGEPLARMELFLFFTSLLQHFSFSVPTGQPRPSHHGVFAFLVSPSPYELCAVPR
Summary of the method: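 P450-Glo luminescent screen: recombinant CYP2D6 enzyme–proluciferin substrate mix preincubated with compound 10 min at room temperature, then NADPH regeneration added for 1 h at room temperature. Detection reagent added for 20 min; luciferin light read as relative luminescence units.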

[3] = Primary qHTS for small molecule stabilizers of the endoplasmic reticulum resident proteome: Secreted ER Calcium Modulated Protein (SERCaMP) assay (AID 1508630; active means well fitted curve in the direction sought with a large enough effect; an effect the other way counts as inactive or inconclusive)
Summary of the method: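 GLuc-SERCaMP-expressing SH-SY5Y cells, pretreated 16 h with compound, are challenged with thapsigargin to empty ER calcium stores; after 4 h, coelenterazine is added directly to the medium and luminescence is imaged.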

Structure (SMILES) | Potency [1] | Potency [2] | outcome [3]
C=C(C)Cn1c(SCC(=O)c2cccs2)nc2sc3c(c2c1=O)CCCC3 | inactive | inactive | 
CC1(C)Oc2ncnc(N)c2N=C1c1ccc(C23CCC(CC(=O)O)(CC2)CC3)cc1 | inactive | inactive | 
CCOC(=O)C1(CCOc2ccccc2)CCN(Cc2ccc(O)c(Cl)c2)CC1 | inactive | 0.425 µM (active) | 
Fc1ccc(-c2cncc(CN3CCN(c4cccc5c4OCCO5)CC3)c2)cc1 | inactive | 9.52 µM (active) | 
Cc1cc(Nc2nc(-c3ccccc3)nc3ccccc23)n[nH]1 | inactive | inactive | 
O=C(N[C@@H]1CCCc2c1cnn2-c1ccc(F)cc1F)c1ccccn1 | inactive | inactive | 
O=C(NC1CCN(CCCCC2(C(=O)NCC(F)(F)F)c3ccccc3-c3ccccc32)CC1)c1ccccc1-c1ccc(C(F)(F)F)cc1 |  | 1.07 µM (active) | 
O=C(CN1C2=NCCN2c2ccccc21)c1ccc(-c2ccccc2)cc1 |  | 4.77 µM (active) | 
O=C(NCCCn1ccnc1)c1cc(-c2ccco2)on1 | inactive | 8.49 µM (active) | 
Cn1ncc(Cl)c1-c1cc(C(=O)N[C@H](CN)Cc2cccc(F)c2)sc1Cl |  | 2.68 µM (active) | 
Cc1nc(N2CCN(C(=O)c3ccco3)CC2)c2c3c(sc2n1)CCCC3 | inactive | 10.7 µM (active) | 
NC(=O)C[C@@H](N)C(=O)O |  |  | inactive
O=S(=O)(NCc1cccc2ccccc12)c1cc(Cl)c(Oc2cccc(N3CCNCC3)c2)s1 |  | 8.49 µM (active) | 
CC(C)OC(=O)N1CCC(Oc2ncnc3c2cnn3-c2ccc(S(C)(=O)=O)cc2F)CC1 | inactive | inactive | 
Cc1cc(C(=O)Nc2cc(Nc3ccc4c(/C=C/c5ccccn5)n[nH]c4c3)ccc2F)n(C)n1 | inactive | 7.56 µM (active) | 
CC1(C)S[C@@H]2[C@H](NC(=O)C(C(=O)Oc3ccc4c(c3)CCC4)c3ccccc3)C(=O)N2[C@H]1C(=O)O (some centres undefined) |  | inactive | 
Fc1ccc(CN2CCC(Nc3ccc(C(F)(F)F)nn3)CC2)cc1F |  | 1.2 µM (active) | 

Structure (SMILES) | Potency [1] | Potency [2] | outcome [3]
CC(C)(Cc1nc(-c2ccc(O)cn2)no1)C(=O)NC1=C(C(=O)O)CCCC1 | inactive | inactive | 
O=S(O)CO |  | inactive | 
CCC(C)c1ccc(NC(=O)Cn2cnc3c2c(=O)n(C)c(=O)n3C)cc1 (centres undefined) | inactive | inactive | 
CN[C@@H]1CCc2[nH]c3ccc(C(N)=O)cc3c2C1 |  | inactive | 
COC(=O)N1CCC(n2ncc3c(N4CCOCC4)nc(-c4ccc(NC(=O)NC5CC5)cc4)nc32)CC1 | inactive | 16.9 µM (active) | 
Cc1ccc(C)c(NC(=O)[C@@H]2CCCN2S(=O)(=O)c2cccc3cccnc23)c1 | inactive | 16.9 µM (active) | 
CC(C)(C)c1ccc2c(c1)CC[C@H]2NC(=O)Nc1cccc2[nH]ncc12 | inactive | inactive | 
CC1(NC(=O)c2ccc(C#Cc3cccc(F)c3)cn2)COC1 | inactive | inactive | 
CC[C@H]1CN(c2nc(N)c(C(N)=O)nc2Cl)CCN1C1CCN(Cc2ccc(Cl)cc2)CC1 | inactive | 12 µM (active) | 
CCc1cnc(N2CCC(c3nc(COc4ccc(-n5cnnn5)cc4)cs3)CC2)nc1 |  | inactive | 
C[C@H]1CO[C@@H]2Cn3cc(C(=O)NCc4ccc(F)cc4F)c(=O)c(O)c3C(=O)N12 | inactive | inactive | 
Cc1[nH]c2ccccc2c1CCNC(=O)c1cccs1 | inactive | 23.9 µM (active) | 
CN(C)CCCn1cc(C2=C(c3c[nH]c4ccccc34)C(=O)NC2=O)c2ccccc21 |  |  | inactive
CC1(C)OC[C@H](NC(=O)Nc2ccc(Br)cc2Br)[C@H](c2ccccc2)O1 |  | inactive | 
Cc1cc(C)c(-n2cc(C)c3c(Cl)nc(C)nc32)c(C)c1 | inactive | inactive | 
O=C(NCC1(N2CCN(c3ccccc3)CC2)CCOCC1)c1cccnc1Sc1ccccc1 | inactive | inactive | 
